Source: PubChem BioAssay (National Center for Advancing Translational Sciences (NCATS))
This is one part of a sample in which hits are shown more often than they occur.
LMNA splice mod: LMNA splicing modulation. HeLa LMNA splicing GFP/RFP minigene ratio, 48 h. Potency, µM (highest dose often 46.1 µM), inactives show at the top dose ratio change, negative = inhibition, actives largely listed as inhibitors. 200,000 compounds, 0.01% hits. AID 1487; active means well fitted inhibition curve with a large enough effect in the signal ratio, with a control signal flat, not every such curve was filed as active; inconclusive means small, poorly fitted or top-dose-only effect, or effect the other way, or a change in a side signal; the % refers to the signal ratio; further: potency means the concentration at half of the fitted maximal effect
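S3 HeLa cells stably expressing lamin A-EGFP splicing minigene plus DsRed2, 600 cells/well, 48 h compound exposure at 37C. Laser-scanning cytometry; analysed as GFP (500-530 nm)/RFP (575-640 nm) total intensity ratio; 0.5% DMSO vehicle.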
PNC inhibitor: perinucleolar compartment assembly inhibition | PC3M PTB-GFP, PNC prevalence imaging, 16 h; stronger effect = lower value | activity change (PNC), negative = inhibition, % at 10 µM | 140,000 compounds, 3.1% hits | AID 2417;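 active means readout at or below -70, meaning at least 70% loss of cells showing the perinucleolar compartment, a nuclear body marking cancer cells; inconclusive means readout between -30 and a set limit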;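 further: plate controls were DMSO wells for no effect and camptothecin positive control wells for full effect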
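Compounds are pinned in duplicate onto adhered PC3M cells stably expressing GFP-tagged PTB and incubated 16 h at 37 C. Cells are then fixed, nuclei stained with Hoechst, and PNC-positive cells counted.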
IMPase cell inh: membrane-permeable compound that blocks inositol monophosphatase | CHO-M1 cells, IP1 accumulation, HTRF TR-FRET ratio | P97697 | 120,000 tested, under 10 active | inhibition (IP1 accumulation), % at 46.1 µM | AID 901; active means well fitted curve in the direction sought with a large enough effect in the signal ratio, not every such curve was filed as active; inconclusive means small, poorly fitted or top-dose-only effect, or a change in a side signal; inactive means no such curve, though single readings can be large or run the other way; the % refers to the signal ratio;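 further: cells stimulated with carbachol in lithium chloride buffer; plate controls were DMSO basal wells for no effect and reference inhibitor wells for full effect; higher means more IMPase inhibition seen as more IP1 and lower FRET ratio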
Target sequence (P97697 whole entry, looked up): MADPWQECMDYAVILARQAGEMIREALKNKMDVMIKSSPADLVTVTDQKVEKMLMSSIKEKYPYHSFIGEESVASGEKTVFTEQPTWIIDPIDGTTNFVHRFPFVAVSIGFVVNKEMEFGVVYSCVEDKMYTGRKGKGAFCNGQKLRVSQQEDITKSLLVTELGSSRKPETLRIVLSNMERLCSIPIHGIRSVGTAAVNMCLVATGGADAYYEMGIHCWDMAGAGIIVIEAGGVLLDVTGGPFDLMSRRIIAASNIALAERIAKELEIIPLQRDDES
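In this qHTS, compounds (final up to 46 uM) act on CHO-M1 cells that are then activated through the M1 receptor with carbachol, in pH 7.4 buffer containing 50 mM LiCl, for 30 min. IP1 accumulation is quantified by the IP-One immunoassay.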
* hit, by the source's call; ? = inconclusive; nt = no result shown; [ ] = another dose, or the depositor's remark. Unless noted, on the % scale 0 is the no-effect control and ±100 the full control effect.

SMILES	LMNA splice mod	PNC inhibitor	IMPase cell inh
O=[N+]([O-])c1ccc(S(=O)(=O)N2CCn3cccc3C2c2ccc(Br)cc2)cc1 (stereo not given)	-6%[46 µM]	nt	nt
CCn1c2ccccc2c2cc(N=C3SC(CC(=O)Nc4ccccc4OC)C(=O)N3CCOC)ccc21 (stereo not given)	-7%	-98*	nt
CN(C)S(=O)(=O)c1ccc(C(=O)OCC(=O)Nc2ccccc2OC(F)F)cc1	5%	27	12
CC(C)(C)NC(=O)CSc1nncn1NCc1c(Cl)cccc1Cl	-13%	-100*	8
O=C1CC(N2CCN(C/C=C/c3ccccc3)CC2)C(=O)N1Cc1cccs1 (stereo not given)	17%	-13	11
CCC(=O)N(Cc1ccco1)c1nc(-c2cc(OC)ccc2OC)cs1	0%	-100*	-9
CCCCN(C)S(=O)(=O)c1ccc(C(=O)N=c2sc3cc(NC(C)=O)ccc3n2C)cc1	-4%	-94*	nt
Cc1ccc(C(=O)Nc2ccc3oc(-c4ccccc4C)nc3c2)cc1	9%[46 µM]	nt	nt
Cc1[nH]nc2c1C(c1ccccc1F)CC(=O)N2 (stereo not given)	-2%	-106*	2
CN(CC(=O)NCc1ccc2c(c1)OCO2)S(=O)(=O)c1ccc(Br)s1	-1%	20	4
CCn1nnnc1SCC(=O)Nc1nc2ccc(OC)cc2s1	1%	-100*	13
CC1(C)CC(=O)C2=C(C1)NC(=O)CC2c1ccccc1F (stereo not given)	5%	29	?
CCOC(=O)C(C)/C(C)=N\Nc1ccc([N+](=O)[O-])cc1[N+](=O)[O-] (stereo not given)	20%[46 µM]	nt	nt
COc1cc2c(cc1OC)C(c1cccnc1)CC(=O)N2 (stereo not given)	0%	-82*	-7
CCCCCCCCCCCCCCCC[n+]1cccc(C(=O)N(CC)CC)c1	-7%	?	nt
Cc1cccc(C)c1NC(=O)C1(N2C(=O)CC2c2ccccc2)CCCCC1 (stereo not given)	1%	-2	12
CCOC(=O)N1CCC2(CC1)OC(=O)C(C)=C2C(=O)NCc1cccc(OC)c1	29%[46 µM]	nt	nt
Cc1cc([N+](=O)[O-])nn1CCCC(=O)Nc1cc(Oc2ccc(F)cc2)cc([N+](=O)[O-])c1	?	28	-4
COc1cc(OC)cc(C(=O)Nc2cccnc2)c1	25%[46 µM]	nt	nt
CCOc1ccc(-n2c(Cc3cc(=O)[nH]c(=O)[nH]3)nnc2SCC(=O)NC2CCCC2)cc1	3%	-22	3
O=C(COC(=O)Cc1n[nH]c(=O)c2ccccc12)Nc1cccc(C(F)(F)F)c1	2%[46 µM]	nt	nt
Cc1cccc(NC(=O)c2cc(NC(=O)C3CCCCC3C(=O)O)ccc2Cl)n1 (stereo not given)	6%	?	5
Cc1ccc(NC(=O)COC(=O)Cn2c(C)csc2=O)cc1C	1%	29	-6
CC(C)(C)OC(=O)N[C@@H](Cc1ccccc1)c1nnc(S(=O)(=O)Cc2cccc(F)c2)o1	29%	-107*	14
Cc1ccc(OCC(=O)c2cc(C)n(C)c2C)c([N+](=O)[O-])n1	-2%	-121*	nt
SMILES	LMNA splice mod	PNC inhibitor	IMPase cell inh
CCCC(=O)N(CCN(C(=O)CCC)c1ccccc1)c1ccccc1	-12%	-100*	?
CN(C)CCCN(C(=O)c1cccs1)c1nc2ccc(F)cc2s1	2%[46 µM]	nt	nt
CC(=O)N1CCC(=NNC(=O)c2cccs2)CC1	-2%	-109*	nt
CC(=O)c1noc(C)c1C(=O)Nc1nccs1	-4%	-93*	1
Cc1ccc(S(=O)(=O)Cn2nnnc2C(CC(C)C)N2CCN(c3ccc(F)cc3)CC2)cc1 (stereo not given)	12%	-115*	-7
CN(NS(C)(=O)=O)c1c(C#N)c(C(F)(F)F)nn1C	20%[46 µM]	nt	nt
CCOC(=O)N/N=C(\C)c1cccs1	30%[9.22 µM]	nt	nt
O=C(N/N=C/c1c[nH]c2ccccc12)c1cc(-c2ccc(-c3ccccc3)cc2)n[nH]1	13%	-13	18
COc1cccc(C2CC(=O)Nc3cc4c(cc32)OCCO4)c1OC(C)C (stereo not given)	-11%	12	5
CCCSC(=O)N(CC)CC(=O)Nc1c(CC)cccc1CC	7%	?	8
COc1ccc(C(=O)NCc2nnc(SCC(=O)N3CCC(C)CC3)o2)cc1	-5%[46 µM]	nt	nt
Cc1c(C(=O)NCc2ccc3c(c2)OCO3)oc2ccc(S(=O)(=O)N3CCC(C)CC3)cc12	?	-100*	0
Cc1cccc(C(=O)Nc2ccccc2OCc2cc(=O)n3cc(C)ccc3n2)c1	-24%[46 µM]	nt	nt
CCCn1c(SCC(=O)Nc2ccc(OCC)cc2)nnc1C(C)C	-14%	188	3
CCc1nc2ccccc2n1CC(C)C(=O)O (stereo not given)	-4%	-100*	5
CC(C)C(=O)NC(=S)Nc1ccc(S(=O)(=O)NC(C)(C)C)cc1	-9%	-107*	7
Cc1cc(NC(=O)C(=O)NCCN2CCN(C(=O)c3cccs3)CC2)ccc1Br	?	-100*	-14
COC(=O)c1ccc(Cl)cc1NC(=O)N(C)CCc1c(C)nn(C)c1C	-11%[46 µM]	nt	nt
Cc1cc(C)nc(N2CCCC(C(=O)Nc3nnc(C)s3)C2)n1 (stereo not given)	2%	2	-2
FC(F)(F)c1ccccc1NC(=S)NN=C1CCCCCC1	-6%[46 µM]	nt	nt
CCCN1Cc2cccc(C(=O)Nc3ccc4c(c3)OCO4)c2C1=O	9%	11	23
CCC(C(=O)NC(C)CCc1ccccc1)n1nc(C)n2c(cc3occc32)c1=O (stereo not given)	?	?	4
COc1ccc(C(=O)OCC(=O)Nc2cc(C)on2)c(OC)c1OC	-5%[46 µM]	nt	nt
COc1ccc(C2CC(=O)C(C3NCCc4ccccc43)=C(O)C2n2cncn2)cc1 (stereo not given)	0%[46 µM]	nt	nt
CC(C)(CNC(=O)c1sc2cc(F)ccc2c1Cl)N1CCOCC1	?	-92*	nt
SMILES	LMNA splice mod	PNC inhibitor	IMPase cell inh
CCOc1ccc(NC(=O)CSc2nnc(-c3ccccc3)n2N)cc1	9%	-3	0
CC(C)(C)C(=O)CSc1nc2ncc(Br)cc2[nH]1	-9%	-98*	-2
Nc1cccc(-n2cccc2)c1	2%[46 µM]	nt	nt
CN(C)c1ccc(C(CNS(=O)(=O)c2ccc(F)cc2F)N2CCOCC2)cc1 (stereo not given)	-8%[46 µM]	nt	nt
Cc1cc(C)nc(NS(=O)(=O)c2ccc(NC(=O)CN3C(=O)c4ccccc4C3=O)cc2)n1	-6%	-92*	-3
CC(C)Cc1nn2c(=O)cc(COC(=O)c3ccc4c(c3)OCO4)nc2s1	3%[46 µM]	nt	nt
COc1ccc(-n2c(SCC(=O)NCc3ccccc3)nc3c([nH]c4ccccc43)c2=O)cc1	-2%[46 µM]	nt	nt
COc1ccc(Cn2ccc3nc(C)c(C(=O)Nc4cc(C)cc(C)c4)cc3c2=O)cc1	-4%[46 µM]	nt	nt
O=C(Nc1cccc2cccnc12)c1cccnc1	-4%	-85*	2
Cc1cc(C(=O)COc2cccc3cccnc23)c(C)n1C	-17%	?	-2
C=CCNC(=O)C(C(=O)OCC)C1CCCCC1 (stereo not given)	-3%	40	11
